Here are results for 16 molecules from PubChem BioAssay (EPA / NIEHS).

By AC50 is commonly meant the concentration at which the activity in the assay is half-maximal.

Records with an inconclusive call do not appear. Calls of active or inactive are those of the source. Rule for the calls: active = hit-call score of the fitted dose curve at least 0.9, where 1 is the maximum; inconclusive = response in the unintended direction; inactive = score below 0.9.

Read-out in this experiment: HMG-CoA synthase (HMGCS2), HMGCS2 (gene 3158)
In words: CLD_HMGCS2_24hr: CellzDirect (CLD) Gene Expression Assay for HMG-CoA synthase (HMGCS2) at 24 hours (AID 2283691). The protocol: CLD_24hr is a cell-based, multiplexed-readout assay that uses hepatocyte, a human liver primary cell, with measurements taken at 24 hours after chemical dosing in a 96-well plate.CLD_HMGCS2_24hr is one of 16 assay component(s) measured or calculated from the CLD_24hr assay. It is designed to make measurements of mRNA induction, a form of inducible reporter, as detected with chemiluminescence signals by Quantitative Nuclease Protection Assay (qNPA) technology.Data from the assay component CLD_HMGCS2_24hr was analyzed at the endpoint, CLD_HMGCS2_24hr, in the positive analysis fitting direction relative to DMSO as the negative control and baseline of activity. Using a type of inducible reporter, gain-of-signal activity can be used to understand changes in the reporter gene as they relate to the gene HMGCS2. Furthermore, this assay endpoint can be referred to as a primary readout. To generalize the intended target to other relatable targets, this assay endpoint is annotated to the lyase intended target family, where subfamily is HMG-CoA synthase.
Human hepatocyte cultures were treated daily for two consecutive days with fresh dosing solutions containing appropriate concentrations of the 320 ToxCast chemicals (chemical identities were blinded to CellzDirect and other ToxCast collaborators), vehicle control (0.2% DMSO), and positive control inducers as summarized in Table 1. Due to the large number of treatment groups and chemicals examined, the ToxCast chemicals were divided into two groups (spanning two independent cultures of hepatocytes from separate donor preparations (Hu778: ToxCast plates 1 and 2; Hu776: ToxCast plates 3 and 4). Each preparation of human hepatocyte cultures was treated with respective vehicle control, medium only control, set of six positive controls/reference chemicals for the five hepatic receptor pathways, and a subset of eight of the ToxCast chemicals (indoxacarb, pyrithiobac-sodium, norflurazon, cyhalofop-butyl, methomyl, thiram, acetochlor, and propiconazole). These replicate data, coupled with internal replicates designed within the blinded ToxCast chemical library, provided additional data to evaluate interindividual differences between hepatocyte preparations and their potential impact on chemical profiles.Cell morphology and integrity were evaluated using phase-contrast microscopy as an indicator of hepatocyte cell health (Tyson & Green, 1987). Cultures for each treatment group (i.e., media, vehicle [0.2% DMSO], positive control inducers [multiple concentrations], and the ToxCast chemicals [multiple concentrations]) were observed and cell morphology was assessed relative to vehicle control cultures at each harvest time point (0, 6, 24, or 48 h). […] Images were evaluated at the conclusion of the study to assess changes in cell integrity and account for the effects of chemical exposure on uncharacteristic changes in concentration-dependent gene expression profiles. The results from these determinations of apparent cytotoxicity were annotated (yes/no) alongside the corresponding qNPA data for reference.At the conclusion of each treatment period, hepatocyte cultures (96-well) were washed with 1 volume of HBSS, lysed by addition of 25 ul ArrayPlate lysis buffer (HTG, Tucson, AZ), and 70 ul/well of Denaturation Oil, denatured by incubation at 95C for 10 min, and frozen at approximately -70C until analysis by nuclease protection assay (qNPA) (Roberts et al., 2007). For qNPA analysis, cell lysates were thawed at 50C for approximately 30 min, qNPA probes were added, and samples were incubated at 95C for 10 min to begin the detection process by denaturing the target RNA, dissociating the duplexes and secondary structure hybridization. At the conclusion of the hybridization period, S1 nuclease reagent was added to each sample to digest all nonprotected nucleotides at 50C for 60-90 min. […]
`OCCOc1ccccc1`: the molecule was classed as inactive.

`O=[N+]([O-])/N=C1\NCCN1Cc1ccc(Cl)nc1`: the molecule was classed as inactive.

For the molecule `O=C(O)CCCOc1ccc(Cl)cc1Cl`, the call was inactive.

On to `CNC(=O)CSP(=S)(OC)OC`, for which the outcome was inactive.

With `C#CCN1C(=O)COc2cc(F)c(N3C(=O)C4=C(CCCC4)C3=O)cc21`, the outcome was inactive.

With `CCS(=O)(=O)c1cccnc1S(=O)(=O)NC(=O)Nc1nc(OC)cc(OC)n1`, the outcome was inactive.

Take `Oc1ccc(Cl)cc1Cc1ccccc1`: the result was inactive.

On to `CNC(=O)Oc1cccc(N=CN(C)C)c1`, for which the molecule was classed as inactive.

Turning to `COC(=O)c1ccccc1S(=O)(=O)NC(=O)Nc1nc(C)nc(OC)n1`, the molecule was classed as inactive.

As for `O=C(O)COc1ccc(Cl)cc1Cl`, the AC50 was 22.5 nM (active).

Regarding `O=C(O)C(F)(F)C(F)(F)C(F)(F)C(F)(F)C(F)(F)C(F)(F)C(F)(F)F`, the molecule was classed as inactive.

`[2H]C1([2H])[n+]2ccccc2-c2cccc[n+]2C1([2H])[2H]`: the result was inactive.

As for `COP(=O)(OC)OC=C(Cl)Cl`, the molecule was called inactive.

On to `Oc1cc(Cl)ccc1Oc1ccc(Cl)cc1Cl`, for which the call was inactive.

In the case of `COc1cc(OC)nc(NC(=O)NS(=O)(=O)c2cc(NC=O)ccc2C(=O)N(C)C)n1`, the result was inactive.

With `N#Cc1c(Cl)c(Cl)c(Cl)c(C#N)c1Cl`, the molecule was classed as inactive.
